# Laboratory results published in the supplement of paper PMC5662767.
# Test system: Drosophila S2 cl14 SmoIP sensor cells
# Assay: normalized SmoIP GFP fluorescence (untreated unstimulated = 0%, untreated Hh-stimulated = 100%); higher = more Smo activation sensor fluorescence
# Conditions: stimulation: Hh conditioned medium (+Hh); compound concentration: 2 uM; 24 h
# 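Further: flow cytometry read-out as median GFP intensity of gated cells, compounds added 30 min before Hh-conditioned or mock medium, mock-treated cells serving as unstimulated baseline.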
row,SMILES,normalized SmoIP GFP fluorescence
1,Cc1c(NC(=O)OC[C@@H]2COCCN2)cn2ncnc(Nc3ccc4c(cnn4Cc4cccc(F)c4)c3)c12,128%
2,N[C@@H](CC(=O)N1CCn2c(nnc2C(F)(F)F)C1)Cc1cc(F)c(F)cc1F [Sitagliptin],103%
3,COCCCOc1cc(C[C@@H](C[C@H](N)[C@@H](O)C[C@H](C(=O)NCC(C)(C)C(N)=O)C(C)C)C(C)C)ccc1OC [Aliskiren-hemifumarate],126%
4,COc1cc2c(N3CCN(C(=O)Nc4ccc(OC(C)C)cc4)CC3)ncnc2cc1OCCCN1CCCCC1 [Tandutinib-(MLN518)],99.7%
5,CC1C(=O)OC2C(O)C34C5CC(C(C)(C)C)C36C(OC(=O)C6O)OC4(C(=O)O5)C12O (stereo unspecified) [Ginkgolide-B],85.5%
6,CC/C(=C(\c1ccccc1)c1ccc(OCCN(C)C)cc1)c1ccccc1 [Tamoxifen-Citrate(Nolvadex)],112%
7,CN(C)Cc1c(C(=O)NCCOc2ccc(C(=O)NO)cc2)oc2ccccc12,211%
8,Nc1nc(N)nc(-c2cc(Cl)ccc2Cl)n1 [Irsogladine-maleate],140%
9,CNC(=O)c1ccc(-c2cnc3ncc(Cc4ccc5ncccc5c4)n3n2)cc1F,107%
10,CCc1cc2c(cc1CC)CC(NC[C@H](O)c1ccc(O)c3[nH]c(=O)ccc13)C2 [indacaterol-maleate],107%
11,CCS(=O)(=O)c1cccc(-c2cc(C(=O)NC3CCN(C)CC3)c(C)c3[nH]c4ncc(C)cc4c23)c1,103%
12,CN(C)C/C=C/C(=O)Nc1cc2c(Nc3ccc(F)c(Cl)c3)ncnc2cc1O[C@H]1CCOC1,121%
13,CN(C)CCC(c1ccc(Cl)cc1)c1ccccn1 (stereo unspecified) [Chlorpheniramine-maleate],106%
14,CC(=O)N1CCN(c2ccc(OCC3COC(Cn4ccnc4)(c4ccc(Cl)cc4Cl)O3)cc2)CC1 (stereo unspecified) [Ketoconazole],109%
15,COCCOc1ccc2c(c1)ncn2-c1ccc2cccc(N3CCC(N)CC3)c2n1,264%
16,C=CCc1ccc(O)c(-c2ccc(O)c(CC=C)c2)c1 [Honokiol],104%
17,C[C@H](NC(=O)/C(C#N)=C/c1cccc(Br)n1)c1ccccc1,86.1%
18,O=C1NC(=O)/C(=C/c2cccc(C(F)(F)F)c2)S1,107%
19,Cc1nn(-c2ccccc2)c(C)c1C=NN1CCN(Cc2ccccc2)CC1 [sant-1],103%

row,SMILES,normalized SmoIP GFP fluorescence
1,CN1C(C(=O)Nc2ccccn2)=C(O)c2sc(Cl)cc2S1(=O)=O [lornoxicam-xefo],129%
2,C#Cc1cccc(Nc2ncnc3cc4c(cc23)OCCOCCOCCO4)c1 [icotinib],93.3%
3,CCOC(=O)CCNc1cc(N2CCc3ccccc3CC2)nc(-c2ccccn2)n1,116%
4,COc1ccc(-c2oc3c(CC=C(C)C)c(O[C@@H]4O[C@H](CO)[C@@H](O)[C@H](O)[C@H]4O)cc(O)c3c(=O)c2O[C@@H]2O[C@@H](C)[C@H](O)[C@@H](O)[C@H]2O)cc1 [Icariin],92.7%
5,Cc1ccc(NC(=O)c2cccc(N(C)C)c2)cc1NC(=O)c1ccc(O)cc1,120%
6,C=CC(=O)Nc1ccc2ncnc(Nc3ccc(OCc4cccc(F)c4)c(Cl)c3)c2c1,99.1%
7,Cc1ccc(Sc2ccccc2N2CCNCC2)c(C)c1,169%
8,Cc1[nH]nc2ccc(-c3cncc(OC[C@@H](N)Cc4ccccc4)c3)cc12,134%
9,Oc1cc(O)c(Cl)cn1 [gimeracil],107%
10,CN1CCN(C2=Nc3cc(Cl)ccc3Nc3ccccc32)CC1 [Clozapine(Clozaril)],119%
11,C=CC(=O)Nc1cccc(Nc2nc(Nc3ccc(OCCOC)cc3)ncc2F)c1,116%
12,CNC(=O)c1ccc2cc([C@@]3(O)CCn4cncc43)ccc2c1,104%
13,NCCc1c[nH]cn1 [histamine-2hcl],104%
14,C=CC(=O)Nc1ccc2ncnc(Nc3cccc(Br)c3)c2c1,125%
15,Cc1cc(C)nc(NS(=O)(=O)c2ccc(NC(=S)NC(=O)COc3ccc(Br)cc3Cl)cc2)n1,105%
16,O=[N+]([O-])c1ccc2c(c1)S(=O)(=O)C=C2 [stattic],116%
17,COc1cc(N2CCC(N)CC2)ccc1Nc1ncc(Cl)c(-c2c[nH]c3ccccc23)n1,113%
18,C=CC(=O)Nc1cc2c(Nc3ccc(F)c(Cl)c3)ncnc2cc1OCCCN1CCOCC1 [CI-1033(Canertinib)],109%
19,Nc1ccc(-c2ccc3ncc4ccc(=O)n(-c5cccc(C(F)(F)F)c5)c4c3c2)cn1 [torin-2],59.5%

# Same assay, conditions: stimulation: mock conditioned medium (-Hh); compound concentration: 2 uM; 24 h
row,SMILES,normalized SmoIP GFP fluorescence
1,Cc1c(NC(=O)OC[C@@H]2COCCN2)cn2ncnc(Nc3ccc4c(cnn4Cc4cccc(F)c4)c3)c12,16.5%
2,N[C@@H](CC(=O)N1CCn2c(nnc2C(F)(F)F)C1)Cc1cc(F)c(F)cc1F [Sitagliptin],-1.74%
3,COCCCOc1cc(C[C@@H](C[C@H](N)[C@@H](O)C[C@H](C(=O)NCC(C)(C)C(N)=O)C(C)C)C(C)C)ccc1OC [Aliskiren-hemifumarate],-8.59%
4,COc1cc2c(N3CCN(C(=O)Nc4ccc(OC(C)C)cc4)CC3)ncnc2cc1OCCCN1CCCCC1 [Tandutinib-(MLN518)],1.89%
5,CC1C(=O)OC2C(O)C34C5CC(C(C)(C)C)C36C(OC(=O)C6O)OC4(C(=O)O5)C12O (stereo unspecified) [Ginkgolide-B],0.489%
6,CC/C(=C(\c1ccccc1)c1ccc(OCCN(C)C)cc1)c1ccccc1 [Tamoxifen-Citrate(Nolvadex)],-6.61%
7,CN(C)Cc1c(C(=O)NCCOc2ccc(C(=O)NO)cc2)oc2ccccc12,35.2%
8,Nc1nc(N)nc(-c2cc(Cl)ccc2Cl)n1 [Irsogladine-maleate],-3.9%
9,CNC(=O)c1ccc(-c2cnc3ncc(Cc4ccc5ncccc5c4)n3n2)cc1F,-1.34%
10,CCc1cc2c(cc1CC)CC(NC[C@H](O)c1ccc(O)c3[nH]c(=O)ccc13)C2 [indacaterol-maleate],-2.82%
11,CCS(=O)(=O)c1cccc(-c2cc(C(=O)NC3CCN(C)CC3)c(C)c3[nH]c4ncc(C)cc4c23)c1,-25.2%
12,CN(C)C/C=C/C(=O)Nc1cc2c(Nc3ccc(F)c(Cl)c3)ncnc2cc1O[C@H]1CCOC1,7.92%
13,CN(C)CCC(c1ccc(Cl)cc1)c1ccccn1 (stereo unspecified) [Chlorpheniramine-maleate],-12.2%
14,CC(=O)N1CCN(c2ccc(OCC3COC(Cn4ccnc4)(c4ccc(Cl)cc4Cl)O3)cc2)CC1 (stereo unspecified) [Ketoconazole],2.64%
15,COCCOc1ccc2c(c1)ncn2-c1ccc2cccc(N3CCC(N)CC3)c2n1,80%
16,C=CCc1ccc(O)c(-c2ccc(O)c(CC=C)c2)c1 [Honokiol],-9.22%
17,C[C@H](NC(=O)/C(C#N)=C/c1cccc(Br)n1)c1ccccc1,8.14%
18,O=C1NC(=O)/C(=C/c2cccc(C(F)(F)F)c2)S1,-9.04%
19,Cc1nn(-c2ccccc2)c(C)c1C=NN1CCN(Cc2ccccc2)CC1 [sant-1],-2.59%

row,SMILES,normalized SmoIP GFP fluorescence
1,CN1C(C(=O)Nc2ccccn2)=C(O)c2sc(Cl)cc2S1(=O)=O [lornoxicam-xefo],-4.89%
2,C#Cc1cccc(Nc2ncnc3cc4c(cc23)OCCOCCOCCO4)c1 [icotinib],-1.63%
3,CCOC(=O)CCNc1cc(N2CCc3ccccc3CC2)nc(-c2ccccn2)n1,-2.48%
4,COc1ccc(-c2oc3c(CC=C(C)C)c(O[C@@H]4O[C@H](CO)[C@@H](O)[C@H](O)[C@H]4O)cc(O)c3c(=O)c2O[C@@H]2O[C@@H](C)[C@H](O)[C@@H](O)[C@H]2O)cc1 [Icariin],-3.27%
5,Cc1ccc(NC(=O)c2cccc(N(C)C)c2)cc1NC(=O)c1ccc(O)cc1,-14.7%
6,C=CC(=O)Nc1ccc2ncnc(Nc3ccc(OCc4cccc(F)c4)c(Cl)c3)c2c1,-15.8%
7,Cc1ccc(Sc2ccccc2N2CCNCC2)c(C)c1,-11.4%
8,Cc1[nH]nc2ccc(-c3cncc(OC[C@@H](N)Cc4ccccc4)c3)cc12,8.54%
9,Oc1cc(O)c(Cl)cn1 [gimeracil],-6.97%
10,CN1CCN(C2=Nc3cc(Cl)ccc3Nc3ccccc32)CC1 [Clozapine(Clozaril)],0.154%
11,C=CC(=O)Nc1cccc(Nc2nc(Nc3ccc(OCCOC)cc3)ncc2F)c1,-2.31%
12,CNC(=O)c1ccc2cc([C@@]3(O)CCn4cncc43)ccc2c1,-1.56%
13,NCCc1c[nH]cn1 [histamine-2hcl],1.21%
14,C=CC(=O)Nc1ccc2ncnc(Nc3cccc(Br)c3)c2c1,-0.662%
15,Cc1cc(C)nc(NS(=O)(=O)c2ccc(NC(=S)NC(=O)COc3ccc(Br)cc3Cl)cc2)n1,-4.81%
16,O=[N+]([O-])c1ccc2c(c1)S(=O)(=O)C=C2 [stattic],-1.74%
17,COc1cc(N2CCC(N)CC2)ccc1Nc1ncc(Cl)c(-c2c[nH]c3ccccc23)n1,-2.48%
18,C=CC(=O)Nc1cc2c(Nc3ccc(F)c(Cl)c3)ncnc2cc1OCCCN1CCOCC1 [CI-1033(Canertinib)],13.8%
19,Nc1ccc(-c2ccc3ncc4ccc(=O)n(-c5cccc(C(F)(F)F)c5)c4c3c2)cn1 [torin-2],-9.64%
